# From PubChem BioAssay (NCATS)
# Several values for one entry are separate records, joined by “and”; a condition that tells them apart may be missing. Identical values can stand only once. Results filed as inconclusive are left out. Activity calls are given as the source filed them. Calls follow the shape of the dose curve; as a rule, active = well fitted activation curve with a large enough effect; inconclusive = small, poorly fitted or top-dose-only effect; inactive = no such curve, though single readings can be large or run the other way. Peptide text beside a SMILES is read from it. * marks the point of attachment. Hexanoyl = CCCCCC(=O)*
# Biological target: Cellular tumor antigen p53 (Homo sapiens) (UniProt P04637)
# Sequence (P04637 whole entry, looked up): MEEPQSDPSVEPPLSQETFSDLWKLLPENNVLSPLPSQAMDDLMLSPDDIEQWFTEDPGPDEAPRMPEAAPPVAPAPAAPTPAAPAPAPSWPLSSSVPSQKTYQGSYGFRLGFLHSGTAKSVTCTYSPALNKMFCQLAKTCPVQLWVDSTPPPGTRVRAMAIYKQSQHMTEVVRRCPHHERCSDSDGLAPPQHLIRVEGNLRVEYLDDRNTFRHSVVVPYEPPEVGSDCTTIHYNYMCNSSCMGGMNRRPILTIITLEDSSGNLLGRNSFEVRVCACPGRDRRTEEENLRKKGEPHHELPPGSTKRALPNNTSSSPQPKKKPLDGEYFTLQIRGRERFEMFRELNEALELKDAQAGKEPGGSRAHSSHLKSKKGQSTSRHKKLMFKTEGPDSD
# Assay: Primary qHTS for small molecule compounds that upregulate eGFP-tagged delta133p53alpha (in N-terminal) cells. (AID 2060322); also: nearly all actives have a fitted effect of over 75% in size;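 as to activation: series mostly up to about 56 µM; 0% = DMSO vehicle and 100% = reference activator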
# Settings: NCI-H358 eGFP-delta133p53alpha fluorescence, 24 h; activation: hits give high values
# Outline: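 NCI-H358 cells pre-induced 24 h with 10 ng/ml doxycycline to express N-terminal eGFP-delta133p53alpha, then dosed 24 h at 37C without doxycycline; fixed, Hoechst-stained, GFP intensity by laser scanning cytometry, normalized to DMSO (0%) and 57.5 uM 5-azacytidine (100%).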
# Potency is read from the fitted curve at half-maximal effect.
Compound,activation,Potency
C[C@@H]1O[C@@H](O[C@H]2[C@H](O[C@H]3CC[C@@]4(C)C(CC[C@]5(C)C4CC=C4C6CC(C)(C)CC[C@]6(C(=O)O[C@@H]6O[C@H](CO[C@@H]7O[C@H](CO)[C@@H](O[C@@H]8O[C@@H](C)[C@H](O)[C@@H](O)[C@H]8O)[C@H](O)[C@H]7O)[C@@H](O)[C@H](O)[C@H]6O)CC[C@]45C)[C@]3(C)CO)OC[C@H](O)[C@@H]2O)[C@H](O)[C@H](O)[C@H]1O (stereo not given in full),3.82% (inactive),–
C[C@@H]1CCC2C(C)(C)[C@H](O)CC[C@]2(C)[C@@]12Cc1c(O)cc3c(c1O2)CNC3=O (stereo not given in full),-20.6% (inactive),–
Cc1ccc(S(=O)(=O)NCc2ccc(C(=O)NCCN(Cc3ccccc3)C(C)C)cc2)cc1,3.67% (inactive),–
C=C(C)C1CC(O)C(C)C12CC(O)C1(C)OC1C2O (stereo not given),19.1% (inactive),–
C/C=C/C=C/C=C/C(=O)N(C)C(C(=O)NC(C)C(=O)N1CCCC1C(N)=O)C(C)C (stereo not given),17.6% (inactive),–
COc1cc(COC2OC(CO)C(O)C(O)C2O)cc(OC)c1O (stereo not given),-6.87% (inactive),–
Nc1ncnc2c1c(-c1ccc(Cl)cc1)nn2-c1cccc(-c2cnnn2Cc2cccc(-c3ccccc3)c2)c1,8.04% (inactive),–
C[C@@H](c1ccccc1)N(C(N)=NC#N)c1cccc2ncccc12,2.33% (inactive),–
COc1ccccc1-c1cc(Nc2cccc(CS(N)(=O)=O)c2)ncn1,–,8.49 µM (active)
C=CC1(C)CC(OC(=O)C(=C)C(O)COC(C)=O)C(C(=C)C(=O)OC)C(O)C1C(=C)CO (stereo not given),-2.29% (inactive),–
C[C@@]1(O)[C@H](O)[C@@H](CO)O[C@H]1n1ccc(N)nc1=O,0.333% (inactive),–
C=C1C(=O)O[C@@H]2[C@H]1CCC(C)=C1CCC(=O)O[C@]12C,–,12 µM (active)
COc1cc(/C=C/C(=O)OC2CC3CCC2(C)C3(C)C)ccc1O (stereo not given),-14.5% (inactive),–
COc1cc(C(C)=O)ccc1O[C@@H]1O[C@H](CO)[C@@H](O)[C@H](O)[C@H]1O,-7.63% (inactive),–
CC1(C)CC2C(C1)C(C)(O)C13CC1(COC3=O)C2O (stereo not given),8.93% (inactive),–
CCC(C)/C=C(C)/C=C/C1=CC2=C(Cl)C(=O)C(C)(O)C(=O)C2(O)C(OC)O1 (stereo not given),28.2% (inactive),–
C/C=C(\C)C(=O)O[C@H]1C=CC(=O)O[C@H]1/C=C/[C@@H](O)[C@H](C)O,–,26.9 µM (active)
N#Cc1cccc(C(=O)Nc2cc(-c3ccccc3)nn2-c2ccccc2)c1,-0.893% (inactive),–
CC1(C)CCC[C@@]2(C)C1[C@H](OC(=O)/C=C/C=C/C(=O)O)C=C1COC(=O)[C@@]12O (stereo not given in full),-13% (inactive),–
C=C(C)[C@@H]1CC[C@]2(C(=O)O)CC[C@]3(C)C(CCC4[C@@]5(C)C[C@@H](O)[C@H](O)C(C)(C)C5CC[C@]43C)C12 (stereo not given in full),-10.7% (inactive),–

Compound,activation,Potency
CC(C)c1c(O)ccc2c1CC[C@H]1C(C)(C)CCC[C@]21C,25.9% (inactive),–
OCC(CO)(CO)NCC(O)Cn1c2ccc(Cl)cc2c2cc(Cl)ccc21 (stereo not given),–,23.9 µM (active)
CCCCCC(=O)N1CCC[C@H]1C(=O)N[C@@H](Cc1ccc(O)cc1)C(=O)OC (Hexanoyl-Pro-Tyr-OMe),-3.57% (inactive),–
CC(C)OC(=O)N1CCC(Oc2ncnc3c2cnn3-c2ccc(S(C)(=O)=O)cc2F)CC1,4.3% (inactive),–
CC1CCC2(C(=O)O)CCC3(C)C(=CCC4C5(C)CCC(OC(=O)/C=C/c6ccccc6)C(C)(C)C5CCC43C)C2C1C (stereo not given),-8.4% (inactive),–
CN1CCN(S(=O)(=O)c2ccc(-c3cnc(N)c(C(=O)Nc4cccnc4)n3)cc2)CC1,-18.8% (inactive),–
Cc1ccccc1C(=O)Nc1ccc(C(=O)N2CCC[C@@H](O)c3cc(Cl)ccc32)c(C)c1,0% (inactive),–
Cc1ccccc1CN1C2=NCCN2C(=O)C2=C1CCN(Cc1ccccc1)C2,29% (inactive),–
C[C@@H](Nc1cc(NS(=O)(=O)N2CCC2)nc(SCc2cccc(F)c2F)n1)[C@@H](O)CO,-20.5% (inactive),–
C[C@@H]1C(=O)O[C@H]2CC34[C@H]5C[C@@H](C(C)(C)C)C36[C@@H](OC(=O)[C@@H]6O)O[C@@]4(C(=O)O5)[C@]21O (stereo not given in full),19.1% (inactive),–
CCCOc1ccc(-c2nc(OC)c3ccccc3n2)cc1,-5.67% (inactive),–
C[C@H](/C=C/[C@@]1(O)[C@H](C)CC(=O)CC1(C)C)O[C@@H]1O[C@H](CO[C@@H]2OC[C@@H](O)[C@H](O)[C@H]2O)[C@@H](O)[C@H](O)[C@H]1O,-6.11% (inactive),–
O=c1ccn(C2OC(CO)C(O)C2O)c(=O)[nH]1 (stereo not given),17.6% (inactive),–
CC1(c2nc3c(C(N)=O)cccc3[nH]2)CCCN1 (stereo not given),-1.43% (inactive),–
Cc1cn2cc(CC(=O)N3CCC4(CC3)CN(Cc3ccc(-n5nccn5)cc3Cl)C4)nc2s1,-8.93% (inactive),–
CC(=O)NC(Cc1ccccc1)C(=O)O (stereo not given),1.67% (inactive) and 0% (inactive),–
Cc1ccccc1C(=O)N1CC/C(=N\OS(=O)(=O)O)c2ccc(Cl)cc21,-1.67% (inactive),–
C[C@H]1[C@H](C)CC[C@]2(C(=O)O)CC[C@]3(C(=O)O)C(=CCC4[C@@]5(C)CC[C@H](O[C@@H]6O[C@@H](C)[C@H](O)[C@@H](O)[C@H]6O)C(C)(C)C5CC[C@]43C)[C@H]12 (stereo not given in full),-4.58% (inactive),–
CC12CC34CC(O)C5C(CO)(CO)CC(=O)CC5(C)C3CC1C2C4 (stereo not given),5.34% (inactive),–
CC(C)(C)NCc1cc(Nc2ccnc3cc(Cl)ccc23)c2c(c1O)CCCC2,-11% (inactive),–
